A selection: hits, their analogues and other compounds. The true share with any hit is near 3.8%.
HT1080-NT tox: qHTS for induction of synthetic lethality in tumor cells producing 2HG: qHTS for the HT-1080-NT fibrosarcoma cell line. Potency, µM (series often up to 46.1 µM), without a hit: at the highest dose activity, negative = less viability, actives largely listed as cytotoxic. 360,000 tested, 1.6% active. HT-1080-NT fibrosarcoma viability, CellTiter-Glo ATP luminescence, 48 h;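 also: NT is the 2HG producing partner of a matched IDH1 knockdown line; 0% = DMSO-treated cells and -100% = media-only wells without cells; nearly all actives have a fitted effect of over 55% in size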
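HT-1080-NT fibrosarcoma cells (2HG-overproducing), 750 cells/well in RPMI with 5% FBS, dosed after 2 h and incubated 48 h at 37C. CellTiter-Glo luminescence normalized to DMSO and no-cell wells; concentration-response curves fitted and classed.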
HT1080 IDH1KD tx: qHTS for induction of synthetic lethality in tumor cells producing 2HG: qHTS for the HT-1080-IDH1KD cell line; AID 686971, 2013; 360,000 tested, 2% active; Potency, µM (highest dose often 46.1 µM), for the others: at the highest dose activity, negative = toxicity, hits mostly cytotoxic; HT-1080 IDH1 knockdown viability, ATP luminescence, 48 h;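 also: 0% = DMSO wells and -100% = cell-free medium wells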
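Viability of IDH1-knockdown HT-1080 fibrosarcoma cells was assessed by CellTiter-Glo after 48 h at 37 °C with titrated compound; concentration-effect curves were classified by fit quality and response size.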
HepG2 tox: qHTS for Inhibitors of TGF-b: Cytotox Counterscreen. HepG2 CAGA-GFP viability, ATP luminescence, 18 h. Potency, µM (doses to about 46.1 µM), for inactives: at the top dose activity change, negative = cytotoxicity, hits mostly cytotoxic. 410,000 tested, 0.76% active. AID 588856, 2011
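HepG2 CAGA-GFP cells (1000/well, DMEM with 1% FBS) received compound, then TGF-beta at 500 pg/mL final, and were incubated 18 hours at 37 degrees C. Viability was read by CellTiter-Glo luminescence. Media-only wells were set as complete cell-killing and DMSO as no toxicity.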
S2 tox: Viability Counterscreen for Primary qHTS for Inhibitors of ATXN expression | S2 cells (HEK-293 line with an ATXN2-luciferase reporter) viability, CellTiter-Fluor protease fluorescence, 24 h | Potency, µM (series often up to 56.7 µM), most hits filed as cytotoxic | 400,000 tested, 0.49% active; also: nearly all actives have a fitted effect of over 40% in size
ATXN2 expr inh: Primary qHTS for Inhibitors of ATXN expression | AID 1745845, 2022 | 360,000 tested, 0.72% active | Potency, µM (doses to about 57 µM), for inactives: top-dose activity change, negative = inhibition, actives largely listed as inhibitors | HEK-293 ATXN2-luciferase reporter, luminescence, 24 h; also: % is scaled to controls: 0 for no effect and ±100 for the full control effect; nearly all actives have a fitted effect of over 55% in size
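ATXN2-luciferase reporter cells (luciferase flanked by upstream and downstream ATXN2 gene portions) were treated 24 h at 37 °C with compounds at up to 57 uM. SteadyGlo luminescence gave expression; GF-AFC fluorescence gave viability.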
TGFb inhibitor: qHTS for Inhibitors of TGF-b; HepG2 CAGA-GFP TGF-b/SMAD3 reporter, GFP fluorescence, 18 h; TGF-beta stimulated, 500 pg/mL final; Potency, µM (doses to about 46.1 µM), for the others: at the highest dose activity, negative = inhibition, actives largely listed as inhibitors; 410,000 tested, 1.2% active; also: % is scaled to controls: 0 for no effect and ±100 for the full control effect; nearly all actives have a fitted effect of over 65% in size
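Inhibition of TGF-beta-driven CAGA-GFP reporter expression in HEPG2 cells is measured by cellular GFP fluorescence after 18 h stimulation with 500 pg/mL recombinant TGF-beta in 1% FBS medium at 37 degrees C.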
Starred values were filed as active, the others as inactive; i = inactive; ? = inconclusive; . = no result shown; ! = not active in a repeat. Calls follow the shape of the dose curve; as a rule, active = well fitted curve in the direction sought with a large enough effect; inconclusive = small, poorly fitted or top-dose-only effect, or another doubt; inactive = no such curve, though single readings can be large; an effect the other way counts as inactive or inconclusive. Potency is read from the fitted curve at half-maximal effect.

SMILES	HT1080-NT tox	HT1080 IDH1KD tx	HepG2 tox	S2 tox	ATXN2 expr inh	TGFb inhibitor
CC(C)CCCCCCNC(=S)Nc1ccc(S(=O)(=O)N2CCOCC2)cc1	?	?	-65%	?	?	20µM*
COC(=O)c1c(C)n(-c2ccccc2)c2ccc(O)cc12	11µM*	?	-6%	i	6%	-23%
CC[N+](CC)(CC)CCOC(=O)C(C1CCCC1)C1CCCC1	.	.	.	i	-6%	.
COc1ccccc1CNc1nc(NCCOc2ccccc2Cl)c2sccc2n1	23µM*	?	-64%	?	?	?
CN(C)c1nc(-c2ccccc2)nc(-c2ccc(Cl)cc2)c1C#N	0%	12%	3%	?	-10%	-2%
NC(=S)N/N=C1\CCOc2ccc(Cl)cc21	-16%	-15%	-58%	.	.	8.9µM*
COc1ccc(-c2cn3nc(SCC(=O)Nc4ccc(C)c(Cl)c4)ccc3n2)cc1	.	.	7%	i	107%	0%
COc1ccc2cc(C(=O)/C=C/c3cc(OC)c(O)c(OC)c3)ccc2c1	21µM*	16µM*	18µM*	?	-14%	?
O=C(NCC(=O)N(c1ccc(F)cc1)C(C(=O)NC1CCCCC1)c1cccnc1)c1ccco1 (stereo not drawn)	-12%	-8%	17%	i	2%	7%
CC(OC(=O)c1ccc(S(C)(=O)=O)c([N+](=O)[O-])c1)C(=O)NC1C2CC3CC(C2)CC1C3 (stereo not drawn)	.	.	-101%	3.2µM*	?	3.2µM*
C=CCOC(=O)C1=C(C)NC(SCC(=O)Nc2nccs2)=C(C#N)C1c1cccs1 (stereo not drawn)	?	?	-3%	?	-22%	?
COC(=O)c1cc(NC(=O)Nc2cccc(Cl)c2)ccc1Cl	13µM*	?	-90%	i	?	16µM*
O=C(Nc1cccc2cccnc12)c1ccc(Br)cc1	.	.	-27%	.	.	-4%
Cc1cc(C(=O)CSc2nnc(NCc3ccccc3)s2)c(C)n1C	15µM*	?	-6%	?	-13%	-7%
Cc1cccc(N2CCN(C(=O)c3ccc4ncsc4c3)CC2)c1C	2.6µM*	5.8µM*	-37%	i	16%	0%
Cc1ccc(NC(=O)COC(=O)c2ccccc2OCC(=O)N(C)C)cc1	.	.	3%	.	.	-3%
COC(=O)c1ccc(Cl)cc1NC(=O)NCCc1c(C)nn(C)c1C	.	.	-1%	?	-14%	16%
OCC[N+]1(CCc2ccccc2)CCOCC1	.	.	-26%	.	.	-18%
CCN1CCN(c2ncnc3c2cnn3-c2cc(Cl)ccc2C)CC1	.	.	0%	?	-20%	12%
CC(C)(C)[C@H]1CCC(=O)N([C@H](CSc2ccccc2)Cc2ccccc2)CC1	15%	8%	-21%	?	-15%	11µM*!
Cc1ccccc1N1CCN(C(=O)C2CCC(=O)N(C3CCCC3)C2)CC1 (stereo not drawn)	4%	9%	-7%	i	-12%	-7%
COc1ccc(CN(C)CC(O)COc2ccc(C(=O)c3ccccc3)cc2)c(OC)c1OC (stereo not drawn)	21µM*	?	-34%	?	0%	?
COC(=O)C1=C(C)NC(COC(N)=O)=C(C(=O)OC(C)C)C1c1cccc(Cl)c1Cl (stereo not drawn)	.	.	.	?	-29%	.
CCOc1ccc(C2C(C(N)=O)=C(C)Nc3nc(-c4cccc(Cl)c4)nn32)cc1OC (stereo not drawn)	.	.	-12%	i	0%	-29%
Cc1ccc(-c2nc(NC(=O)c3nn(C)cc3[N+](=O)[O-])sc2C)cc1	5.8µM*	12µM*	-125%	?	?	?
SMILES	HT1080-NT tox	HT1080 IDH1KD tx	HepG2 tox	S2 tox	ATXN2 expr inh	TGFb inhibitor
CC(C)(O)CC[C@@H](O)[C@](C)(O)[C@H]1CC[C@@]2(O)C3=CC(=O)[C@@H]4C[C@@H](O)[C@@H](O)C[C@]4(C)C3CC[C@]12C (stereo partly drawn)	4%	7%	12%	i	9%	8%
COC(=O)c1c(C)oc2ccc(N(C(=O)c3ccncc3)S(=O)(=O)c3ccc(OC)cc3)cc12	.	.	-13%	.	.	-33%
O=C(c1ccc([N+](=O)[O-])s1)N1CCc2ccccc21	9%	12%	-3%	i	-24%	-15%
Cc1ccccc1NC(=S)N/N=C/c1ccc(O)cc1O	?	10µM*	-4%	?	?	-21%
CC1CN(c2ccc([N+](=O)[O-])c(NCCOc3ccccc3)c2)CC(C)N1 (stereo not drawn)	16µM*	21µM*	-58%	?	?	?
CC[C@@H](C)[C@@H](C(=O)Nc1ccc(C)cc1)N1Cc2ccccc2C1=O	.	.	-11%	?	0%	-4%
Cc1cccc(C(=O)/C=C2/c3ccccc3CC(C)(C)N2C)c1	-5%	11µM*	-46%	i	-37%	-12%
Cc1ccc(S(=O)(=O)N2CCCN(Cc3nc4ccccc4c(=O)[nH]3)CC2)cc1	-4%	-6%	-13%	i	-7%	8%
Cc1ccccc1-c1cnc(C(O)c2ccc(Cl)c(F)c2)[nH]1 (stereo not drawn)	-20%	-15%	3.2µM*	i	3%	-21%
CCOc1ccc(NC(=O)c2cc3ccccc3cc2O)cc1	6%	2%	-2%	.	.	-6%
CC(C)(C)OC(=O)NCCCCCNC(=O)c1[nH]cnc1C(=O)Nc1ccc(Cl)cc1	?	?	18µM*	?	?	?
CN[C@H]1C[C@H]2c3[nH]c4ccc(-c5cccc(C)c5)cc4c3CCN2C[C@H]1[C@H](C)O	16µM*	?	-124%	.	?	?
CC(C)(C)NC(=O)C(c1ccncc1)N(Cc1ccco1)C(=O)c1ccc(-c2ccccc2)[nH]1 (stereo not drawn)	18µM*	18µM*	-12%	i	29%	-7%
COc1ccc(C(=O)/C=C/c2ccc(O)cc2)c2c1CC(O)C(C)(C)O2 (stereo not drawn)	-2%	-3%	-5%	i	?	-10%
COc1ccc2c(c1)CCc1cnc(-n3ncc(C(=O)NCCCN4CCOCC4)c3C)nc1-2	.	.	.	i	.	.
Cc1nc2ccccn2c(=O)c1NC(=O)c1cccc(F)c1	.	.	0%	.	.	-18%

Screening results: PubChem BioAssay, National Center for Advancing Translational Sciences (NCATS)
